Our source for the Potency values is PubChem BioAssay (NCATS).

SMILES strings stand for the structures. Results filed as inconclusive are left out. Entries that show only a call come without a potency. Active and inactive are the calls of the source. The call rests on the fitted dose curve; in most records, active means well fitted inhibition curve with a large enough effect; inconclusive means small, poorly fitted or top-dose-only effect; inactive means no such curve, though single readings can be large or run the other way.
Potency means the concentration at half of the fitted maximal effect.

The target of this experiment is Calcium and integrin-binding protein 1 (Homo sapiens) (UniProt Q99828). Description: Confirmatory qHTS for Identification of Calcium Integrin Binding Protein 1 (CIB1) Competitor (AID 1508617). Further: nearly all actives have a fitted effect of over 65% in size. The note with it: CIB1 binding competition assay, biochemical qHTS; series mostly up to 114 µM. The procedure, abridged: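 Confirmatory qHTS measures displacement of a FITC-alphaIIb peptide (100 nM) from CIB1-GST (1 uM) by fluorescence polarization. Calcium-containing HEPES buffer, pH 7.4; two 15 min room-temperature incubations.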
Calcium and integrin-binding protein 1 (Homo sapiens), sequence (Q99828 whole entry, looked up): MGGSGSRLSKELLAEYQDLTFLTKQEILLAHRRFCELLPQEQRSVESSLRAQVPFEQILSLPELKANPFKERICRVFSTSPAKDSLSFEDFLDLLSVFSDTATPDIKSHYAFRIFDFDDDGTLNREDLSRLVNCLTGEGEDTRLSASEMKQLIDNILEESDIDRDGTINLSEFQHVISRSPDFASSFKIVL
Background: qHTS replaces the single test concentration by a dilution series.
As to `CC1CCC2(C1)N=C(Nc1nc3ccccc3o1)NC1=C2C(=O)CCC1` (centres undefined), the Potency entry was “inactive”.
As for `CC(OC(=O)c1ccc(S(C)(=O)=O)c([N+](=O)[O-])c1)C(=O)NC1C2CC3CC(C2)CC1C3` (centres undefined), the entry is “inactive”.
As for `CN(CC(=O)Nc1ccc(N2CCOCC2)cc1)Cc1c(O)ccc2ccccc12`, the entry is “inactive”; as for `O=C(O)c1ccc(O)c2ncc(N3CCC(N4CCOCC4)C3)cc12` (centres undefined), “inactive”; as for `CCc1ccc(NC(=O)C(=O)NNC(=O)c2cccs2)cc1`, “inactive”.
As for `CCOc1ccc(CCNC(=O)c2ccc(N3N=C(C)CC3=O)cc2)cc1OCC`, the Potency result was “inactive”.
As for `O=C(c1ccc(-c2cc(O)c3ncccc3c2)cc1)N1CCNCC1`, the entry is “inactive”.
As for `NC(=O)c1cccc(-c2cnc3c(O)ccc(C(=O)O)c3c2)c1`, the entry is “inactive”; as for `COc1ccc2c(=O)n3nc(Nc4cccc(N5CCN(C)CC5)c4)sc3nc2c1`, “inactive”; as for `Cc1ccc(C(=O)NC(c2ccco2)c2cc(Cl)c3cccnc3c2O)cc1` (centres undefined), “inactive”.
Then `O=C(Cc1ccc(Cl)c(Cl)c1)Nc1ccc([S+](=O)([O-])Nc2nnc(-c3ccccn3)s2)cc1`, with 35.5 µM (active); and `CN(C)c1cnc2c(O)cccc2c1`, with “inactive”.
As to `C/C(=C\c1ccc2c(c1)OCO2)C1Nc2cccc3cccc(c23)N1`, the Potency entry was “inactive”.
With `O=C(Cc1ccccc1)NC(c1ccco1)c1cc(Cl)c2cccnc2c1O` (centres undefined), the Potency result is “inactive”.
Then `COC(=O)c1ccc(O)c2ncc(-c3ccc(C(=O)N4CCNCC4)cc3)cc12`, with “inactive”; and `Oc1cccc2cc(C3CC3)cnc12`, with “inactive”; and `C=CCNc1oc(-c2ccc(Cl)cc2)nc1C#N`, with 44.7 µM (active).
Take `Cc1cnc(-c2ccccc2C(C)C)nc1NCc1ccc(-c2ccc(F)nc2)cc1`: the Potency was 112 µM (active).
Then `O=C1CCC2=C1C1(CCCC1)N=C(Nc1nc3ccccc3o1)N2`, with “inactive”; and `NC(=O)C1CCN(c2nc(-c3ccccc3N)cs2)CC1`, with “inactive”; and `O=C1CCCC2=C1C(c1ccn[nH]1)N=C(Nc1nc3ccccc3o1)N2` (centres undefined), with “inactive”.
As for `O=C(NCCCN1CCNCC1)c1cccc(-c2cc(O)c3ncccc3c2)c1`, the entry is “inactive”.
Then `NC(=O)c1ccc(O)c2ncccc12`, with “inactive”; and `CCOC(=O)c1[nH]c2c(c1C)C(=S)CC(c1ccco1)C2` (centres undefined), with 39.8 µM (active); and `CN1CCN(c2ccc(-c3cc(O)c4ncccc4c3)cc2)CC1`, with “inactive”.
For `Cc1ccc(OCCn2c(CCNC(=O)c3ccsc3)nc3ccccc32)cc1`, the Potency entry was “inactive”.
Regarding `Cc1ccsc1C1N=C(Nc2nc3ccccc3o2)NC2=C1C(=O)CCC2` (centres undefined), the Potency result is “inactive”.
In the case of `Cc1cc(NS(=O)(=O)c2ccc(NC(=O)Cc3ccc(F)c(Cl)c3)cc2)no1`, the Potency entry is “inactive”.
Regarding `O=C1CCCC2=C1C1(CCOCC1)N=C(Nc1nc3ccccc3o1)N2`, the Potency entry was “inactive”.
As for `CC(C)(C)OC(=O)CC(=O)NNC(=O)c1nc2ccccc2[nH]1`, the entry is “inactive”; as for `Cc1ccccc1NC(=O)CN1C(=O)N/C(=C\c2cn(-c3cccc(C(=O)O)c3)cn2)C1=O`, “inactive”.
Then `O=C(NC(c1ccco1)c1cc(Cl)c2cccnc2c1O)c1cccs1` (centres undefined), with “inactive”.
Then `O=C1CCCC2=C1C(c1ncccc1C(F)(F)F)N=C(Nc1nc3ccccc3o1)N2` (centres undefined), with “inactive”; and `COC(=O)c1ccc(O)c2ncc(-c3ccc(C(=O)NCCCN(C)C)cc3)cc12`, with “inactive”; and `CS(=O)(=O)c1ccc(C(=O)OCC(=O)N2CCC(Cc3ccccc3)CC2)cc1[N+](=O)[O-]`, with “inactive”.
Consider `CCOc1ccc(CCNC(C)=O)cc1OCC`, for which the Potency entry was “inactive”.
Then `COc1ccccc1Nc1cc2ccccc2c(=O)[nH]1`, with 39.8 µM (active); and `CC(C)c1nc(Nc2nc3ccccc3o2)nc2c1CCCC2`, with “inactive”.
Turning to `CSc1cc2c(s1)c1cnn(Cc3cccc(N)c3)c(=O)c1n2C`, the Potency was 39.8 µM (active).
